Compound activity: PubChem BioAssay, National Center for Advancing Translational Sciences (NCATS)
NPC1 promoter act – qHTS Assay for NPC1 Promoter Activators. Huh7 NPC1 promoter luciferase reporter, 24 h. Potency, µM (series often up to 9.22 µM), inactives show at the top dose activation, actives largely listed as activators. hit rate 2.4% among 320,000. AID 485313, 2010; note: % of control where 0% means no effect; nearly all actives have a fitted effect of over 60% in size
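Luciferase expression driven by the NPC1 promoter was measured in stably transfected Huh7 cells after a 24 h compound incubation, using a luciferase reagent and a luminescence read.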
ELG1 genotox – qHTS screen for small molecules that induce genotoxicity in human embryonic kidney (HEK293T) cells expressing luciferase-tagged ELG1; HEK293T ELG1-luciferase reporter, luminescence, 16 h; Potency, µM (series often up to 46 µM), for the others: at the highest dose activity change, positive = activation, usual class: activators; hit rate 1.3% among 330,000; note: % of control where 0% means no effect; nearly all actives have a fitted effect of over 60% in size
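Luminescence read-out: rising ELG1-luciferase signal, reflecting elevated ELG1 protein under genetic stress, flags genotoxic compounds. Cells were treated for 16 hr at 37 °C before ONE-Glo detection.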
Rab9 prom act – qHTS Assay for Rab9 Promoter Activators. Potency, µM (top dose mostly 9.22 µM), inactives show at the top dose activation, negative = inhibition, actives largely listed as activators. hit rate 2.8% among 320,000. Huh7 Rab9 promoter-luciferase reporter, luminescence, 24 h. AID 485297, 2010; note: % of control where 0% means no effect; nearly all actives have a fitted effect of over 60% in size
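Cell-based reporter: Huh7 stable for Rab9 promoter-driven luciferase, plated in reduced-serum medium with 10% FBS at 1500 cells/well, compound-treated 24 h at 37 °C, luminescence read after 10 min reagent.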
FLuc counter – qHTS profiling assay for firefly luciferase inhibitor/activator using purifed enzyme and Km concentrations of substrates (counterscreen for miR-21 project); Luciferin 4-monooxygenase (Photinus pyralis), P08659; Potency, µM (highest dose often 57.5 µM), inactives show top-dose activity change, negative = inhibition, hits mostly inhibitors; purified FLuc, Km substrates, luminescence inhibition; AID 588342, 2011; hit rate 6.9% among 360,000;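 note: plate controls were vehicle for no effect and reference inhibitor for full effect; nearly all actives have a fitted effect of over 55% in size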
Target sequence (P08659 whole entry, looked up): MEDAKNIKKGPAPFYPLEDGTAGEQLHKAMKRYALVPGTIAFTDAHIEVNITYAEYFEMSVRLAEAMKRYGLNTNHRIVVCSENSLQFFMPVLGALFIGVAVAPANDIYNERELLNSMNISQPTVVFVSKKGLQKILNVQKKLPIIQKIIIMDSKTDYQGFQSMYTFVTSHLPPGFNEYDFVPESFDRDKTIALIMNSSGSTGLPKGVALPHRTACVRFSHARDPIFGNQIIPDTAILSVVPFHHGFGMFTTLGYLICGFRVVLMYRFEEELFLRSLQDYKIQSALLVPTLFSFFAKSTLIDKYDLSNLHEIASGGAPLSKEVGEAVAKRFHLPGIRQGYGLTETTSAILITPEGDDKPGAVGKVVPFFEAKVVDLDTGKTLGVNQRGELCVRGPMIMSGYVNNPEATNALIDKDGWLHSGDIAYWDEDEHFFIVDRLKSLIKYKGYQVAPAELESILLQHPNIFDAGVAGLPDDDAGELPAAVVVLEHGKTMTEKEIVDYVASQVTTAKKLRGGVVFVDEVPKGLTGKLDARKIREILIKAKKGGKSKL
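Purified P. pyralis luciferase (10nM final) with 10uM D-luciferin and 10uM ATP (Km levels) in 50mM Tris acetate pH 7.5, 10mM Mg acetate, 0.01% Tween-20, 0.05% BSA; qHTS 6-point titration, ~60 µM downward; luminescence read.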
SMN2 splice enh – qHTS Assay for Enhancers of SMN2 Splice Variant Expression | hit rate 2.8% among 210,000 | AID 1458, 2008 | HEK293 SMN2-luciferase splicing reporter, luminescence, 30-36 h | Potency, µM (highest dose often 46.1 µM), without a hit: at the top dose activity change, positive = activation, usual class: activators; note: % of control where 0% means no effect; nearly all actives have a fitted effect of over 55% in size
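HEK293 cells carry an SMN2 […]–luciferase reporter in which exon 7 inclusion puts luciferase in frame. Cells were plated 10-12 h before compound addition, then incubated 30-36 h at 37C. ONE-Glo luminescence was read; sodium butyrate at 4.5 mM final served as control.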
* marks the source's active call; other numbers are inactive results; ? = inconclusive; nt = not tested or not shown; [ ] = dose if it differs, or a comment. Sampled rows, rich in hits. Any-hit rate of the full collection: about 7.4%. Calls come from the whole dose curve; as a rule, active = well fitted curve in the direction sought with a large enough effect; inconclusive = small, poorly fitted or top-dose-only effect, or another doubt; inactive = no such curve, though single readings can be large; an effect the other way counts as inactive or inconclusive. Potency is the fitted concentration of half-maximal effect.

SMILES	NPC1 promoter act	ELG1 genotox	Rab9 prom act	FLuc counter	SMN2 splice enh
O=Nc1ccc(NOC(=O)c2ccccc2)cc1	-3.5%	-2.9%	-3.0%	0.0953µM*	-38.2%
CCC(C(=O)N1CCC(N2CCCCC2)CC1)n1nc(C)c2sc3ccccc3c2c1=O (stereo not drawn)	0.7%	1.4%	-1.8%	0.2%	nt
O=C(Oc1cccc(/C=N/Nc2nc(Nc3ccccc3)nc(N3CCOCC3)n2)c1)c1ccco1	6.6%	-0.3%	0.0%	7.57µM*	19.3%
O=C(COc1ccccc1Cl)NC(=O)NC1CCCC1	16.0%	?	?	13.5µM*	-10.4%
Nc1ccc(C(=O)N/N=C/c2cn(Cc3cccc(F)c3)c3ccccc23)cc1	0.0%	0.9%	1.0%	23.9µM*	nt
O=C(Nc1ccccc1Cl)c1ccc(COc2ccc3c(c2)CCC3)cc1	?	?	?	-13.9%	6.31µM*
CC(=O)NCCOc1ccc(C(=O)O)cc1	-11.2%	-0.2%	-8.1%	-2.6%	-2.0%
O=C(Nc1ccc(Br)cc1F)c1ccc2nsnc2c1	1.58µM*	10.3µM*	3.55µM*	?	nt
CN(C)c1cc(N/N=C\c2ccccc2)nc(N(C)C)n1	10.5%	-8.0%	-10.0%	?	nt
O=C(COC(=O)COc1ccc(Cl)cc1Br)NCc1cccs1	-6.7%	-0.4%	8.6%	?	-4.2%
COc1cccc(NC(=O)c2ccc(OC(F)(F)F)cc2)c1	3.98µM*	?	1.78µM*	2.39µM*	nt
CS(=O)(=O)Nc1ccc(C2=NN(C(=O)c3ccco3)C(c3ccc(F)cc3)C2)cc1 (stereo not drawn)	-3.0%	-4.1%	-2.6%	-2.7%	-56.5%
COc1ccccc1/C=C/C(=O)Nc1ccc(N2CCOCC2)cc1	-36.6%	4.8%	-0.5%	-6.0%	-3.1%
Cc1c(C(=O)N2CCN(c3cccc(Cl)c3)CC2)cccc1[N+](=O)[O-]	-9.3%	-7.2%	-9.3%	2.5%	-9.8%
O=C(N/N=C/c1ccc(C(F)(F)F)cc1)c1ccc(O)cc1	15.7%	13.4%	10.9%	10.7µM*	6.2%
O=C(O)c1ccc(-c2ccc(/C=C3\NC(=O)N(Cc4ccc(Cl)cc4)C3=O)o2)cc1	-6.4%	-2.8%	0.1%	2.2%	nt
COc1ccc(NS(=O)(=O)c2cc(C(=O)NNC(=O)c3ccncc3)ccc2OC)c(OC)c1	nt	0.6%	nt	nt	nt
COC(=O)Cc1cc(=O)n(-c2ccccc2)[nH]1	-0.9%	-3.3%	2.4%	1.7%	24.6%
Oc1ccc(C23CC4CC(CC(C4)C2)C3)cc1O	2.3%	2.2%	4.9%	15.1µM*	nt
COc1ccc(OC)c(/C=C/C(=O)Nc2ccc3c(c2)CCC3)c1	6.1%	-0.4%	1.5%	10.7µM*	12.1%
COC(=O)C1CCCCN1C(=O)CCc1nnc(CCc2c[nH]c3ccccc23)o1 (stereo not drawn)	-23.1%	-0.4%	-2.4%	1.8%	nt
CCOc1cc(-c2cc(-c3ccc(N)cc3)nc(N)c2C#N)ccc1O	1.1%	-1.0%	9.4%	-13.3%	12.6µM*
COc1c(C)cccc1C(=O)Nc1ccc(CN2CCOCC2)cc1	3.16µM*	?	2.51µM*	16.9µM*	15.8µM*
O=C(CCCN1C(=O)S/C(=C\C=C\c2ccccc2)C1=O)Nc1ccc(C(=O)O)cc1	?	22.1%	?	21.3µM*	nt
O=C(CSc1ncc(-c2ccc(F)cc2)n1Cc1ccco1)Nc1ccc2c(c1)OCO2	nt	nt	nt	19µM*	-0.6%
SMILES	NPC1 promoter act	ELG1 genotox	Rab9 prom act	FLuc counter	SMN2 splice enh
COc1ccc(CNC(=O)Cc2ccc(NC(=O)C3=C(C)OCCS3)cc2)cc1	23.6%	16.4µM*	?	1.2µM*	nt
C[C@H](NC(=O)c1[nH]cnc1C(=O)Nc1ccc(Cl)cc1)c1ccccc1	0.9%	-6.4%	-7.5%	-2.1%	nt
CCOC(=O)c1c(C)[nH]c(C(=O)COC(=O)C2CC2C)c1C (stereo not drawn)	3.55µM*	2.59µM*	3.16µM*	3.38µM*	?
O=C(O)c1ccc(-c2nc3ccccc3s2)o1	?	12.3%	?	6.01µM*	nt
Cn1nc(C(=O)NCc2ccc(F)cc2)c2ccccc2c1=O	-4.0%	3.8%	-6.4%	10.1%	17.8µM*
O=C1NC2(CCCCC2)C(=O)N1/N=C/c1ccc(O)cc1O	0.3%	-2.4%	-0.1%	16.9µM*	-4.1%
Cn1nnnc1SCc1csc(Nc2ccccc2)n1	?	?	3.98µM*	?	1.1%
CCCCCOc1ccc(CSc2n[nH]c(C)n2)cc1	0.7%	-2.8%	0.0%	-1.7%	nt
O=C(N/N=C/c1c(Cl)cccc1Cl)c1cccc(F)c1	12.2%	17.2%	24.2%	-6.8%	-3.5%
CCc1ccc(Nc2ncc3c(n2)CC(c2ccc(OC)cc2)CC3=O)cc1 (stereo not drawn)	-2.0%	0.4%	-1.2%	4.8%	-14.8%
Cc1[nH]c2ccc(C(=O)N3CCCCC3)cc2c1C	3.16µM*	?	3.16µM*	19µM*	12.6µM*
CC(=O)CSc1ncnc2c1oc1ccccc12	17.6%	?	9.1%	?	14.5%
COc1cccc(-c2nnc3sc(CN4CCCCC4)cn23)c1	nt	nt	nt	-1.9%	nt
Cc1ccc(S(=O)(=O)NCCC(=O)Nc2ccncc2)cc1C	-0.7%	-1.9%	-3.3%	1.6%	nt
Cc1sc(NC(=O)c2ccc(Br)s2)c(C(N)=O)c1C	?	?	?	1.69µM*	10µM*
Cc1[nH]c2ccccc2c1C(=O)CSC(=S)N1CCCCC1	?	?	?	9.53µM*	8.91µM*
CCS(=O)(=O)N1CCC(c2nc(-c3ccc(C)cc3)no2)CC1	?	10.4%	?	15.1µM*	-25.9%
CCOc1cccc(C(=O)NC2=NCCS2)c1	0.631µM*	?	0.501µM*	12µM*	nt
O=[N+]([O-])c1ccc(N/N=C/c2ccc[nH]2)cc1	-9.4%	11.3%	1.9%	?	-32.1%
FCCCOc1ccc(-c2nccc(-c3ccccn3)n2)cc1	-1.1%	?	-0.8%	19µM*	nt
Cc1cc(C(=O)CSc2nnc(Cc3ccccc3)o2)c(C)n1Cc1ccc2c(c1)OCO2	-5.8%	-6.1%	-5.8%	-22.3%	-48.9%
O=C1c2ccccc2C(=O)N1C[C@]1(C(=O)O)NCCS1(=O)=O	nt	nt	nt	nt	3.9%[9.22 µM]
COc1cccc(Nc2nc(-c3ccccc3)c3cc(C)ccc3n2)c1	nt	nt	nt	0.1%	-7.8%
COc1ccccc1NC(=O)Nc1nc(CC(=O)Nc2cccc(F)c2)cs1	-5.7%	-9.0%	7.5%	16.9µM*	nt
CN(c1ccc(Br)cc1)S(=O)(=O)c1ccc2[nH]cc(C(=O)NCCN3CCOCC3)c(=O)c2c1	-1.6%	-9.9%	-0.8%	1.3%	nt
N#C/C(=N\Nc1ccccc1[N+](=O)[O-])C(=N)N1CCCCC1	0.562µM*	?	0.282µM*	2.39µM*	3.16µM*
N#Cc1ccccc1/C=N/Nc1nc(-c2ccccc2)c2cc(Cl)ccc2n1	-2.8%	15.1%	-4.0%	-1.1%	8.7%
COc1ccc(NC(=O)c2sc3nc(C)c(C(=O)Nc4ccc(C)cc4C)c(-c4ccc(C)o4)c3c2N)cc1	nt	nt	nt	3.4%	-14.3%
